# Source: paper PMC11062922 (Nature Chemical Biology, 2023)
# Read-outs that look alike come from different tables or passages of the source.
# Tests used:
# [1] = test system: IRAK4; details: read-out: apparent Kd, n = 1
# [2] = test system: LATS1; details: read-out: apparent Kd, n = 1
# [3] = compound concentrations:100 nM and 1000 nM (sheet 'Lestaurtinib' of Supplementary Table 1),run:Lestaurtinib_02443_R2,Plate:MR009
# [4] = compound concentrations:100 nM and 1000 nM (sheet 'Lestaurtinib' of Supplementary Table 1),run:Lestaurtinib_02443_R3,Plate:MR009
# [5] = compound concentrations:100 nM and 1000 nM (sheet 'Lestaurtinib' of Supplementary Table 1),run:Lestaurtinib_02482_R1,Plate:MR011
# [6] = compound concentrations:100 nM and 1000 nM (sheet 'Lestaurtinib' of Supplementary Table 1),run:Lestaurtinib_02482_R2,Plate:MR011
# [7] = compound concentrations:100 nM and 1000 nM (sheet 'Lestaurtinib' of Supplementary Table 1),run:Lestaurtinib_02482_R3,Plate:MR011
# [8] = compound concentrations:100 nM and 1000 nM (sheet 'Lestaurtinib' of Supplementary Table 1),run:Lestaurtinib_02577_R1,Plate:MR016
# [9] = compound concentrations:100 nM and 1000 nM (sheet 'Lestaurtinib' of Supplementary Table 1),run:Lestaurtinib_02577_R2,Plate:MR016
# [10] = compound concentrations:100 nM and 1000 nM (sheet 'Lestaurtinib' of Supplementary Table 1),run:Lestaurtinib_02577_R3,Plate:MR016
# [11] = compound concentrations:100 nM and 1000 nM (sheet 'Lestaurtinib' of Supplementary Table 1),run:Lestaurtinib_02601_R2,Plate:MR018
# [12] = compound concentrations:100 nM and 1000 nM (sheet 'Lestaurtinib' of Supplementary Table 1),run:Lestaurtinib_02606_R1,Plate:MR019
substance,measurement,setting,value
Lestaurtinib,potency estimated from few doses,[1]; [3],0.0922 µM
same,potency estimated from few doses,[1]; [4],0.0989 µM
same,potency estimated from few doses,"[1]; compound concentrations:100 nM and 1000 nM (sheet 'Lestaurtinib' of Supplementary Table 1),run:Lestaurtinib_02473_R1,Plate:MR010",0.0798 µM
same,potency estimated from few doses,"[1]; compound concentrations:100 nM and 1000 nM (sheet 'Lestaurtinib' of Supplementary Table 1),run:Lestaurtinib_02473_R2,Plate:MR010",0.132 µM
same,potency estimated from few doses,"[1]; compound concentrations:100 nM and 1000 nM (sheet 'Lestaurtinib' of Supplementary Table 1),run:Lestaurtinib_02473_R3,Plate:MR010",0.0965 µM
same,potency estimated from few doses,[1]; [5],0.0782 µM
same,potency estimated from few doses,[1]; [6],0.18 µM
same,potency estimated from few doses,[1]; [7],0.0997 µM
same,potency estimated from few doses,"[1]; compound concentrations:100 nM and 1000 nM (sheet 'Lestaurtinib' of Supplementary Table 1),run:Lestaurtinib_02496_R1,Plate:MR013",0.124 µM
same,potency estimated from few doses,"[1]; compound concentrations:100 nM and 1000 nM (sheet 'Lestaurtinib' of Supplementary Table 1),run:Lestaurtinib_02496_R2,Plate:MR013",0.146 µM
same,potency estimated from few doses,"[1]; compound concentrations:100 nM and 1000 nM (sheet 'Lestaurtinib' of Supplementary Table 1),run:Lestaurtinib_02496_R3,Plate:MR013",0.193 µM
same,potency estimated from few doses,"[1]; compound concentrations:100 nM and 1000 nM (sheet 'Lestaurtinib' of Supplementary Table 1),run:Lestaurtinib_02566_R1,Plate:MR014",0.142 µM
same,potency estimated from few doses,"[1]; compound concentrations:100 nM and 1000 nM (sheet 'Lestaurtinib' of Supplementary Table 1),run:Lestaurtinib_02566_R3,Plate:MR014",0.0808 µM
same,potency estimated from few doses,[1]; [8],0.0886 µM
same,potency estimated from few doses,[1]; [9],0.0975 µM
same,potency estimated from few doses,[1]; [10],0.0638 µM
same,potency estimated from few doses,"[1]; compound concentrations:100 nM and 1000 nM (sheet 'Lestaurtinib' of Supplementary Table 1),run:Lestaurtinib_02601_R1,Plate:MR018",0.144 µM
same,potency estimated from few doses,[1]; [11],0.142 µM
same,potency estimated from few doses,[1]; [12],0.0885 µM
same,potency estimated from few doses,"[1]; compound concentrations:100 nM and 1000 nM (sheet 'Lestaurtinib' of Supplementary Table 1),run:Lestaurtinib_02624_R2,Plate:MR020",0.143 µM
same,potency estimated from few doses,"[1]; compound concentrations:100 nM and 1000 nM (sheet 'Lestaurtinib' of Supplementary Table 1),run:Lestaurtinib_02624_R3,Plate:MR020",0.124 µM
same,potency estimated from few doses,"[1]; compound concentrations:100 nM and 1000 nM (sheet 'Lestaurtinib' of Supplementary Table 1),run:Lestaurtinib_02724_R2,Plate:MR021",0.0993 µM
same,potency estimated from few doses,"[1]; compound concentrations:100 nM and 1000 nM (sheet 'Lestaurtinib' of Supplementary Table 1),run:Lestaurtinib_02741_R1,Plate:MR023",0.0896 µM
same,potency estimated from few doses,"[1]; compound concentrations:100 nM and 1000 nM (sheet 'Lestaurtinib' of Supplementary Table 1),run:Lestaurtinib_02741_R3,Plate:MR023",0.0713 µM
same,potency estimated from few doses,"[1]; compound concentrations:100 nM and 1000 nM (sheet 'Lestaurtinib' of Supplementary Table 1),run:Lestaurtinib_02748_R3,Plate:MR024",0.0809 µM
same,potency estimated from few doses,"[1]; compound concentrations:100 nM and 1000 nM (sheet 'Lestaurtinib' of Supplementary Table 1),run:Lestaurtinib_02752_R2,Plate:MR025",0.16 µM
same,potency estimated from few doses,"[1]; compound concentrations:100 nM and 1000 nM (sheet 'Lestaurtinib' of Supplementary Table 1),run:Lestaurtinib_02752_R3,Plate:MR025",0.0801 µM
same,potency estimated from few doses,"[1]; compound concentrations:100 nM and 1000 nM (sheet 'Lestaurtinib' of Supplementary Table 1),run:Lestaurtinib_02765_R2,Plate:MR026",0.0757 µM
same,potency estimated from few doses,"[1]; compound concentrations:100 nM and 1000 nM (sheet 'Lestaurtinib' of Supplementary Table 1),run:Lestaurtinib_02766_R2,Plate:MR027",0.146 µM
same,potency estimated from few doses,"[1]; compound concentrations:100 nM and 1000 nM (sheet 'Lestaurtinib' of Supplementary Table 1),run:Lestaurtinib_02766_R3,Plate:MR027",0.121 µM
same,potency estimated from few doses,"[1]; compound concentrations:100 nM and 1000 nM (sheet 'Lestaurtinib' of Supplementary Table 1),run:Lestaurtinib_02768_R1,Plate:MR028",0.136 µM
same,potency estimated from few doses,"[1]; compound concentrations:100 nM and 1000 nM (sheet 'Lestaurtinib' of Supplementary Table 1),run:Lestaurtinib_02768_R2,Plate:MR028",0.0978 µM
same,potency estimated from few doses,"[1]; compound concentrations:100 nM and 1000 nM (sheet 'Lestaurtinib' of Supplementary Table 1),run:Lestaurtinib_02795_R2,Plate:MR022",0.0941 µM
same,potency estimated from few doses,"[1]; compound concentrations:100 nM and 1000 nM (sheet 'Lestaurtinib' of Supplementary Table 1),run:Lestaurtinib_02795_R3,Plate:MR022",0.239 µM
same,potency estimated from few doses,"[1]; compound concentrations:100 nM and 1000 nM (sheet 'Lestaurtinib' of Supplementary Table 1),run:Lestaurtinib_02896_R1,Plate:MR030",0.113 µM
same,potency estimated from few doses,"[1]; compound concentrations:100 nM and 1000 nM (sheet 'Lestaurtinib' of Supplementary Table 1),run:Lestaurtinib_03172_R2,Plate:MR031",0.0662 µM
same,potency estimated from few doses,"[1]; compound concentrations:100 nM and 1000 nM (sheet 'Lestaurtinib' of Supplementary Table 1),run:Lestaurtinib_03252_R1,Plate:MR032",0.0959 µM
same,potency estimated from few doses,"[1]; compound concentrations:100 nM and 1000 nM (sheet 'Lestaurtinib' of Supplementary Table 1),run:Lestaurtinib_03260_R2,Plate:MR033",0.132 µM
same,potency estimated from few doses,"[1]; compound concentrations:100 nM and 1000 nM (sheet 'Lestaurtinib' of Supplementary Table 1),run:Lestaurtinib_03260_R3,Plate:MR033",0.0851 µM
same,potency estimated from few doses,"[2]; compound concentrations:100 nM and 1000 nM (sheet 'Lestaurtinib' of Supplementary Table 1),run:Lestaurtinib_02339_R1,Plate:MR001",0.0278 µM
same,potency estimated from few doses,"[2]; compound concentrations:100 nM and 1000 nM (sheet 'Lestaurtinib' of Supplementary Table 1),run:Lestaurtinib_02339_R2,Plate:MR001",0.0314 µM
same,potency estimated from few doses,"[2]; compound concentrations:100 nM and 1000 nM (sheet 'Lestaurtinib' of Supplementary Table 1),run:Lestaurtinib_02339_R3,Plate:MR001",0.0373 µM
same,potency estimated from few doses,"[2]; compound concentrations:100 nM and 1000 nM (sheet 'Lestaurtinib' of Supplementary Table 1),run:Lestaurtinib_02364_R2,Plate:MR002",0.0226 µM
same,potency estimated from few doses,"[2]; compound concentrations:100 nM and 1000 nM (sheet 'Lestaurtinib' of Supplementary Table 1),run:Lestaurtinib_02364_R3,Plate:MR002",0.0441 µM
same,potency estimated from few doses,"[2]; compound concentrations:100 nM and 1000 nM (sheet 'Lestaurtinib' of Supplementary Table 1),run:Lestaurtinib_02367_R1,Plate:MR003",0.0278 µM
same,potency estimated from few doses,"[2]; compound concentrations:100 nM and 1000 nM (sheet 'Lestaurtinib' of Supplementary Table 1),run:Lestaurtinib_02367_R2,Plate:MR003",0.0403 µM
same,potency estimated from few doses,"[2]; compound concentrations:100 nM and 1000 nM (sheet 'Lestaurtinib' of Supplementary Table 1),run:Lestaurtinib_02367_R3,Plate:MR003",0.0221 µM
same,potency estimated from few doses,"[2]; compound concentrations:100 nM and 1000 nM (sheet 'Lestaurtinib' of Supplementary Table 1),run:Lestaurtinib_02381_R1,Plate:MR004",0.027 µM
same,potency estimated from few doses,"[2]; compound concentrations:100 nM and 1000 nM (sheet 'Lestaurtinib' of Supplementary Table 1),run:Lestaurtinib_02407_R1,Plate:MR005",0.0395 µM
same,potency estimated from few doses,"[2]; compound concentrations:100 nM and 1000 nM (sheet 'Lestaurtinib' of Supplementary Table 1),run:Lestaurtinib_02407_R2,Plate:MR005",0.0277 µM
same,potency estimated from few doses,"[2]; compound concentrations:100 nM and 1000 nM (sheet 'Lestaurtinib' of Supplementary Table 1),run:Lestaurtinib_02422_R1,Plate:MR006",0.0342 µM
same,potency estimated from few doses,"[2]; compound concentrations:100 nM and 1000 nM (sheet 'Lestaurtinib' of Supplementary Table 1),run:Lestaurtinib_02422_R3,Plate:MR006",0.0342 µM
same,potency estimated from few doses,"[2]; compound concentrations:100 nM and 1000 nM (sheet 'Lestaurtinib' of Supplementary Table 1),run:Lestaurtinib_02437_R1,Plate:MR007",0.035 µM
same,potency estimated from few doses,"[2]; compound concentrations:100 nM and 1000 nM (sheet 'Lestaurtinib' of Supplementary Table 1),run:Lestaurtinib_02437_R2,Plate:MR007",0.027 µM
same,potency estimated from few doses,"[2]; compound concentrations:100 nM and 1000 nM (sheet 'Lestaurtinib' of Supplementary Table 1),run:Lestaurtinib_02437_R3,Plate:MR007",0.000206 µM
same,potency estimated from few doses,"[2]; compound concentrations:100 nM and 1000 nM (sheet 'Lestaurtinib' of Supplementary Table 1),run:Lestaurtinib_02438_R3,Plate:MR008",0.029 µM
same,potency estimated from few doses,[2]; [3],0.0306 µM
same,potency estimated from few doses,[2]; [4],0.0386 µM
same,potency estimated from few doses,[2]; [5],0.0381 µM
same,potency estimated from few doses,[2]; [6],0.0327 µM
same,potency estimated from few doses,[2]; [7],0.046 µM
same,potency estimated from few doses,"[2]; compound concentrations:100 nM and 1000 nM (sheet 'Lestaurtinib' of Supplementary Table 1),run:Lestaurtinib_02572_R1,Plate:MR015",0.018 µM
same,potency estimated from few doses,"[2]; compound concentrations:100 nM and 1000 nM (sheet 'Lestaurtinib' of Supplementary Table 1),run:Lestaurtinib_02572_R2,Plate:MR015",0.0235 µM
same,potency estimated from few doses,"[2]; compound concentrations:100 nM and 1000 nM (sheet 'Lestaurtinib' of Supplementary Table 1),run:Lestaurtinib_02572_R3,Plate:MR015",0.0225 µM
same,potency estimated from few doses,[2]; [8],0.0366 µM
same,potency estimated from few doses,[2]; [9],0.0514 µM
same,potency estimated from few doses,[2]; [10],0.0638 µM
same,potency estimated from few doses,"[2]; compound concentrations:100 nM and 1000 nM (sheet 'Lestaurtinib' of Supplementary Table 1),run:Lestaurtinib_02584_R2,Plate:MR017",0.0501 µM
same,potency estimated from few doses,"[2]; compound concentrations:100 nM and 1000 nM (sheet 'Lestaurtinib' of Supplementary Table 1),run:Lestaurtinib_02584_R3,Plate:MR017",0.0452 µM
same,potency estimated from few doses,[2]; [11],0.0791 µM
same,potency estimated from few doses,"[2]; compound concentrations:100 nM and 1000 nM (sheet 'Lestaurtinib' of Supplementary Table 1),run:Lestaurtinib_02601_R3,Plate:MR018",0.0559 µM
same,potency estimated from few doses,[2]; [12],0.0391 µM
same,potency estimated from few doses,"[2]; compound concentrations:100 nM and 1000 nM (sheet 'Lestaurtinib' of Supplementary Table 1),run:Lestaurtinib_02606_R2,Plate:MR019",0.0358 µM
